Measured values published in PubChem BioAssay (Tox21).
Inconclusive results are not listed. Entries that show only a call come without a potency. A number with no mark means an inactive call. Active and inactive are the calls of the source. Calls follow the shape of the dose curve; as a rule, active = well fitted cell-killing curve with a large enough effect in the repeat runs; inconclusive = weak or mixed curves, or effect the other way; inactive = flat fitted curve, though single readings scatter.

Tests used:
[1] = cAMP Responsive Elements (CRE) small molecule antagonists, cell-based qHTS assay: qHTS cell viability counter screen (AID 2060913); also: nearly all actives have a fitted effect of over 40% in size
How it was run: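 Cytotoxicity counter screen multiplexed with the CRE-bla antagonist read: HEK293T cells in DMEM with dialyzed FBS and 25 mM HEPES were treated 3 hrs under 0.25 uM final NKH477, then viability measured by CellTiter-Glo luminescence.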

[2] = cAMP Responsive Elements (CRE) small molecule agonists, cell-based qHTS assay: qHTS cell viability counter screen (AID 2060914);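 also: viability read after 3 h of compound exposure; nearly all actives have a fitted effect of over 50% in size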
How it was run: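 Cytotoxicity counter screen multiplexed with the CRE-bla reporter assay in HEK 293T cells: 3 h compound exposure at 37 °C, followed by CellTiter-Glo luminescence measured in the same wells.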
Potency is read from the fitted curve at half-maximal effect.

Nc1c(N=Nc2ccc(-c3ccc(N=Nc4cc(S(=O)(=O)O)c5ccccc5c4N)cc3)cc2)cc(S(=O)(=O)O)c2ccccc12
Potency [1]: inactive | Potency [2]: inactive

CN(C)C/C=C(/c1ccc(Br)cc1)c1cccnc1
Potency [1]: inactive | Potency [2]: inactive

OCc1ccccn1
Potency [1]: inactive | Potency [2]: inactive

CCc1cc2cc(OC)c(OC)cc2c(Cc2ccccc2)n1
Potency [1]: inactive | Potency [2]: inactive

CC1(C)C(=O)N(Br)C(=O)N1Cl
Potency [1]: inactive | Potency [2]: inactive

NC(=O)c1ccncc1
Potency [1]: inactive | Potency [2]: inactive

C1CCC(SSC2CCCCC2)CC1
Potency [1]: inactive | Potency [2]: inactive

Cc1ccc(C)c(C)c1
Potency [1]: inactive | Potency [2]: inactive

CCN(CC)CCNC(=O)c1ccc(NC(C)=O)cc1
Potency [1]: inactive | Potency [2]: inactive

CCCCN(CCCC)C(C(N)=O)c1ccc(OC)cc1 (stereo unspecified)
Potency [1]: inactive | Potency [2]: inactive

CCOC(=O)O[C@]1(C(=O)OCCl)CC[C@H]2[C@@H]3CCC4=CC(=O)C=C[C@]4(C)[C@H]3[C@@H](O)C[C@@]21C
Potency [1]: inactive | Potency [2]: inactive

O=C(CCS)OCC(COC(=O)CCS)(COC(=O)CCS)COC(=O)CCS
Potency [1]: inactive | Potency [2]: inactive

CCc1cccc(O)c1
Potency [1]: inactive | Potency [2]: inactive

COc1c(Cl)c(Cl)c(Cl)c(Cl)c1Cl
Potency [1]: inactive | Potency [2]: inactive

C=CC(=O)OCCCCCC
Potency [1]: inactive | Potency [2]: inactive

CN1Cc2c(N)cccc2C(c2ccccc2)C1 (stereo unspecified)
Potency [1]: inactive | Potency [2]: inactive

C1CNCCN1
Potency [1]: inactive | Potency [2]: inactive

O=C(Nc1cccc(Cl)c1)OCC#CCCl
Potency [1]: inactive | Potency [2]: inactive

CC1(c2ccccc2)OC(C(=O)O)=CC1=O (stereo unspecified)
Potency [1]: inactive | Potency [2]: inactive

O=S(=O)(O)c1cc(I)c(O)c2ncccc12
Potency [1]: inactive | Potency [2]: inactive

CC(=O)OCC(=O)[C@@]12N=C(C)O[C@@H]1C[C@H]1[C@@H]3CCC4=CC(=O)C=C[C@]4(C)[C@H]3[C@@H](O)C[C@@]12C
Potency [1]: inactive | Potency [2]: inactive

O=C(O)/C=C/c1ccc(Cn2ccnc2)cc1
Potency [1]: inactive | Potency [2]: inactive

Clc1ccccc1C(c1ccccc1)(c1ccccc1)n1ccnc1
Potency [1]: inactive | Potency [2]: inactive

COc1ccc(OC(=O)N(CC(=O)O)Cc2ccc(OCCc3nc(-c4ccccc4)oc3C)cc2)cc1
Potency [1]: inactive | Potency [2]: inactive

Cc1cc(C)c(C=O)c(C)c1
Potency [1]: inactive | Potency [2]: inactive

O=C(O)c1ccc(C(=O)O)cc1
Potency [1]: inactive | Potency [2]: inactive

CC(=O)C1(C)CC2=C(CCCC2(C)C)CC1C (stereo unspecified)
Potency [1]: inactive | Potency [2]: inactive

c1ccc2nccnc2c1
Potency [1]: inactive | Potency [2]: inactive

C=C[Si](OC(C)=O)(OC(C)=O)OC(C)=O
Potency [1]: inactive | Potency [2]: inactive

Cc1ccc(S(=O)(=O)NCl)cc1
Potency [1]: inactive | Potency [2]: inactive

Oc1ccccc1-c1nnco1
Potency [1]: inactive | Potency [2]: inactive

NC(N)=NCCC[C@H](N)C(=O)O
viability change, negative = cytotoxic [1]: -0.587% [at 8.39 µM] | activity change, negative = cytotoxicity [2]: -0.412% [at 8.39 µM]

CCCCCCC(O)CCCCCCCCCCC(=O)O (stereo unspecified)
Potency [1]: inactive | Potency [2]: inactive

CCCN1C[C@H](CSC)C[C@@H]2c3cccc4[nH]cc(c34)C[C@H]21
Potency [1]: inactive | Potency [2]: inactive

COc1cc(C)c(Cc2cnc(N)nc2N)cc1OC
Potency [1]: inactive | Potency [2]: inactive

O=C(O)c1cccc(C(=O)O)n1
Potency [1]: inactive | Potency [2]: inactive

O=C(O)c1cc(=O)c2ccccc2o1
Potency [1]: inactive | Potency [2]: inactive

CCCCOCCOCCOCc1cc2c(cc1CCC)OCO2
Potency [1]: inactive | Potency [2]: inactive

CCCCCCCC/C=C\CCCCCCCC(=O)OCCCC
viability change, negative = cytotoxic [1]: -0.67% [at 18.9 µM] | activity change, negative = cytotoxicity [2]: -19.4% [at 18.9 µM]

CN(C)CCOC(c1ccccc1)c1ccccc1
Potency [1]: inactive | Potency [2]: inactive

Clc1ccc(Cn2c(CN3CCCC3)nc3ccccc32)cc1
Potency [1]: inactive | Potency [2]: inactive

CC(C)N1C(=O)c2ccccc2C1=O
Potency [1]: inactive | Potency [2]: inactive

O=C(O)c1cccc(C(=O)O)c1C(=O)O
Potency [1]: inactive | Potency [2]: inactive

Cc1ccc(N)c(S(=O)(=O)O)c1
Potency [1]: inactive | Potency [2]: inactive

Cc1cc(C)c(NC(=O)CN(CC(=O)O)CC(=O)O)c(C)c1Br
Potency [1]: inactive | Potency [2]: inactive

CC(CN)CC(C)(C)CCN (stereo unspecified)
Potency [1]: inactive | Potency [2]: inactive

COc1ccc(C)cc1[N+](=O)[O-]
Potency [1]: inactive | Potency [2]: inactive

CN1CCN(c2c(F)cc3c(=O)c(C(=O)O)cn(CCF)c3c2F)CC1
Potency [1]: inactive | Potency [2]: inactive

CC(CCO)CCc1ccccc1 (stereo unspecified)
Potency [1]: inactive | Potency [2]: inactive

O=C(O)/C=C/C(=O)O
Potency [1]: inactive | Potency [2]: inactive

C[C@H](CCC(=O)O)[C@H]1CC[C@H]2[C@@H]3[C@H](O)C[C@@H]4C[C@H](O)CC[C@]4(C)[C@H]3CC[C@]12C
Potency [1]: inactive | Potency [2]: inactive

OCCc1ccccn1
Potency [1]: inactive | Potency [2]: inactive

CC(C)(C)NCC(O)COc1ccccc1OCC1CCCO1 (stereo unspecified)
Potency [1]: inactive | Potency [2]: inactive

CNC(=O)CN(CCN(CCN(CC(=O)[O-])CC(=O)NC)CC(=O)[O-])CC(=O)[O-].O.[Gd+3]
Potency [1]: inactive | Potency [2]: inactive

Cc1c(C(=O)c2c[nH]n(C)c2=O)ccc(S(C)(=O)=O)c1C1=NOCC1
Potency [1]: inactive | Potency [2]: inactive

O=C(O)c1ccccc1S
Potency [1]: inactive | Potency [2]: inactive

O=CC1CC1
Potency [1]: inactive | Potency [2]: inactive

CC(C)(c1ccc(Oc2ccc3c(c2)C(=O)OC3=O)cc1)c1ccc(Oc2ccc3c(c2)C(=O)OC3=O)cc1
Potency [1]: inactive | Potency [2]: inactive

C=C(C)C(=O)OCCCCCCCC(C)C
Potency [1]: inactive | Potency [2]: inactive

CC(=O)Nc1ccc(OC(=O)c2ccccc2OC(C)=O)cc1
Potency [1]: inactive | Potency [2]: inactive

CCc1cc(C2=C(C(=O)O)N(c3ccccc3C(F)(F)F)S(=O)(=O)c3ccccc32)cc2c1OCO2
Potency [1]: inactive | Potency [2]: inactive

Nc1nccs1
Potency [1]: inactive | Potency [2]: inactive

O=C(CCN1CCN(CCO)CC1)N1c2ccccc2Sc2ccc(C(F)(F)F)cc21
Potency [1]: inactive | Potency [2]: inactive

Oc1cc(O)c(Cl)cc1Cl
Potency [1]: inactive | Potency [2]: inactive

O=[N+]([O-])c1cc([N+](=O)[O-])c2ccc(S(=O)(=O)O)cc2c1O
Potency [1]: inactive | Potency [2]: inactive

CCCCCCCCCCn1cc[n+](CCCCCCCCCC)c1C
Potency [1]: 24.4 µM (active) | Potency [2]: 48.6 µM (active)

O=C(Cl)c1cc(C(=O)Cl)cc(C(=O)Cl)c1
Potency [1]: inactive | Potency [2]: inactive

CC1=CC[C@H](C(C)C)C=C1
Potency [1]: inactive | Potency [2]: inactive

C=CC(=O)NC(C)(C)C
Potency [1]: inactive | Potency [2]: inactive

Oc1ccc(Oc2ccccc2)cc1
Potency [1]: inactive | Potency [2]: inactive

CCCCC(O)/C=C(C)/C=C/C=C/C(=O)N1CCCC1=O (stereo unspecified)
Potency [1]: inactive | Potency [2]: inactive

Cc1occc1S
Potency [1]: inactive | Potency [2]: inactive

Cc1ncc(CO)c(CN)c1O
Potency [1]: inactive | Potency [2]: inactive

CCc1cc(Cl)c(OC)c(C(=O)NC[C@@H]2CCCN2CC)c1O
Potency [1]: inactive | Potency [2]: inactive

CCN(CC)CCOC(=O)C(Cc1cccc2ccccc12)CC1CCCO1 (stereo unspecified)
Potency [1]: inactive | Potency [2]: inactive

CO/N=C(\C(=O)O)c1csc(NC(=O)CCl)n1
Potency [1]: inactive | Potency [2]: inactive

CN1CCC[C@@H]1Cc1c[nH]c2ccc(CCS(=O)(=O)c3ccccc3)cc12
Potency [1]: inactive | Potency [2]: inactive

CCCCC(CC)COC(=O)c1ccccc1O (stereo unspecified)
Potency [1]: inactive | Potency [2]: inactive

CC(Cc1ccccc1)(NC(=O)CN)c1ccccc1 (stereo unspecified)
Potency [1]: inactive | Potency [2]: inactive

CO/N=C(\C(=O)N[C@@H]1C(=O)N2C(C(=O)O)=C(CSc3nc(=O)c(O)nn3C)CS[C@H]12)c1csc(N)n1
Potency [1]: inactive | Potency [2]: inactive

O=C(CCc1ccc(O)cc1)c1c(O)cc(O)cc1O
Potency [1]: inactive | Potency [2]: inactive

C=C(C)C(=O)OCc1ccccc1
Potency [1]: inactive | Potency [2]: inactive

[O-][n+]1cccc(/C(Cl)=N/OC[C@@H](O)CN2CCCCC2)c1
Potency [1]: inactive | Potency [2]: inactive

CCCCN1CCCC[C@H]1C(=O)Nc1c(C)cccc1C
Potency [1]: inactive | Potency [2]: inactive

CCN(CC)CC(=O)OCC(=O)[C@@]1(O)CC[C@H]2[C@@H]3CCC4=CC(=O)CC[C@]4(C)[C@H]3[C@@H](O)C[C@@]21C
Potency [1]: inactive | Potency [2]: inactive

Cc1ccccc1C(=O)O
Potency [1]: inactive | Potency [2]: inactive

CCCCCCCCCCCC(=O)[O][Sn]([CH2]CCC)([CH2]CCC)[O]C(=O)CCCCCCCCCCC
Potency [1]: inactive | Potency [2]: inactive

COc1cc2c(cc1N)oc1ccccc12
Potency [1]: inactive | Potency [2]: inactive

Cc1c(C(=O)NCCO)[n+](=O)c2ccccc2n1[O-]
Potency [1]: inactive | Potency [2]: inactive

CCCCCCCCCCCCOC(C)=O
Potency [1]: inactive | Potency [2]: inactive

CC(C)(C)CCCCCCOC(=O)c1ccccc1C(=O)OCCCCCCC(C)(C)C
Potency [1]: inactive | Potency [2]: inactive

CC(=O)N[C@@H](CS)C(=O)O
Potency [1]: inactive | Potency [2]: inactive

Nc1ccc(Cl)cc1Cl
Potency [1]: inactive | Potency [2]: inactive

CN(C)CCOCCN(C)C
Potency [1]: inactive | Potency [2]: inactive

CCCCCCCCCCCCCCC1CO1 (stereo unspecified)
Potency [1]: inactive | Potency [2]: inactive

CC(C)(c1cc(Br)c(OCC(Br)CBr)c(Br)c1)c1cc(Br)c(OCC(Br)CBr)c(Br)c1 (stereo unspecified)
Potency [1]: inactive | Potency [2]: inactive

CCCCCCCOC(C)=O
Potency [1]: inactive | Potency [2]: inactive

CO[C@@H]1COCC[C@@H]1N[C@@H]1CC[C@@](C(=O)N2CCc3ncc(C(F)(F)F)cc3C2)(C(C)C)C1
Potency [1]: inactive | Potency [2]: inactive

CC(=O)OC(C)(C)C1CC=C(C)CC1 (stereo unspecified)
Potency [1]: inactive | Potency [2]: inactive

COc1cc(OC)c2ccc(=O)oc2c1
Potency [1]: inactive | Potency [2]: inactive

CCOC(=O)CCC(=O)OCC
Potency [1]: inactive | Potency [2]: inactive

N[C@H]1CN(c2c(F)cc3c(=O)c(C(=O)O)cn(C4C[C@H]4F)c3c2Cl)CC12CC2 (stereo partly specified)
Potency [1]: inactive | Potency [2]: inactive

Cc1cc(C)c(N=Nc2c(O)c(S(=O)(=O)O)cc3cc(S(=O)(=O)O)ccc23)cc1C
viability change, negative = cytotoxic [1]: 13% [at 8.39 µM] | activity change, negative = cytotoxicity [2]: 4.39% [at 8.39 µM]

C=C(C#N)C(=O)OCC
Potency [1]: inactive | Potency [2]: inactive

Cc1cccc2n[nH]nc12
Potency [1]: inactive | Potency [2]: inactive

CC(=O)c1ccc2c(c1)Cc1ccccc1-2
Potency [1]: inactive | Potency [2]: inactive

CCCCCC1=CCCC1=O
Potency [1]: inactive | Potency [2]: inactive

CCC[C@@H]1C[C@@H](C(=O)N[C@@H]([C@H]2O[C@H](SC)[C@H](O)[C@@H](O)[C@H]2O)[C@@H](C)O)N(C)C1
Potency [1]: inactive | Potency [2]: inactive
